Assay [1] addresses Ferritin light chain (Equus caballus) (UniProt P02791). The assay can be described thus: qHTS Validation Assay for Identification of Novel General Anesthetics (AID 2323). Note: series mostly up to about 77 µM. The method in brief: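 10 uM horse-spleen apoferritin + 1-AMA (50% saturated, PBS); cpd pin-transferred, 10 min RT. Ex 380/Em 535 nm endpoint. Activity normalized between free 1-AMA and 1-AMA/apoferritin; 4-parameter Hill fit of concentration-response.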
On the technique in general: Quantitative high-throughput screening tests each substance at several concentrations.

Assay [2] can be described thus: Cytometric Cell-Based qHTS for Inhibitors of the mTORC1 Signaling Pathway in MEF (Tsc2-/-, p53-/-) Cells (AID 2660).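 Note: Tsc2 and p53 null MEFs carrying empty vector with compound for 24 h; percent of cells above a phospho-rpS6 to PI ratio cutoff in each well; series mostly up to about 38 µM.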 The method in brief:
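Immunofluorescence qHTS of rpS6 Ser235/236 phosphorylation: MEFs (Tsc2-/-, p53-/-) treated 24 h, 37 C, in DMEM + 10% FBS. Alexa-488 signal normalized to PI count, referenced to rapamycin (7.5 nM) and DMSO; PI cell number recorded for viability.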

The nature of assay [3]: High Content Imaging Cell-Based qHTS for Inhibitors of the mTORC1 Signaling Pathway in MEF (Tsc2-/-, p53-/-) Cells (AID 2666).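 Note: percent of cells scored positive for phospho-rpS6 Ser235/236 immunostaining by imaging.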 An outline of the steps:
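MEF Tsc2-/- p53-/- (empty vector), DMEM/10% FBS; cpd 24 h 37 °C; PFA fix, Alexa-488 p-rpS6 S235/236 Ab, Hoechst; imaged; rapamycin-defined inhibition; % positive cells/well.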

Assay [4] in a line: High Content Imaging Cell-Based qHTS for Inhibitors of the mTORC1 Signaling Pathway in MEF Cells (AID 2667).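 Note: Tsc2-/- p53-/- MEFs stably re-expressing wild-type Tsc2 exposed 24 h; series mostly up to about 38 µM.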 The method in brief: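 Read-out is the share of phospho-rpS6-positive cells per well, from Hoechst-normalized Alexa-488 Ser235/236 staining imaged on IN Cell. Cells: WT Tsc2-expressing Tsc2-/-, p53-/- MEFs exposed to compound for 24 hrs.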
Assay [5] in a line: Validation screen for small molecules that induce DNA re-replication in MCF 10A normal breast cells (AID 463097). Note: nearly all actives have a fitted effect of over 60% in size. The method in brief:
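250 MCF 10A cells/well; compound pin-transferred; 48 hr, 37 C, 5% CO2; Hoechst 40 min; imaged 405/500-530 nm. Hits = more high-intensity nuclei.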

The target of assay [6] is Ubiquitin carboxyl-terminal hydrolase 2 (Homo sapiens) (UniProt O75604). The assay can be described thus: qHTS Validation Assay for Inhibitors of Ubiquitin-specific Protease USP2a Using CHOP2 as the Reporter (AID 463106). An outline of the steps:
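Fluorescence read-out at Ex 485nm/Em 531nm after 60min RT, following addition of 25nM Ub-CHOP2 plus 25nM reporter substrate to USP2 core (10nM) pretreated 30min with compound. Data normalized to NEM full inhibition; concentration-response curves fitted.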

Assay [7] concerns the target DNA polymerase III PolC-type (Bacillus subtilis (strain 168)) (UniProt P13267). Kind of assay: qHTS Validation Assay for the Inhibitors of DNA Replication in Gram-Positive Bacteria (AID 485295).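 Note: reconstituted holoenzyme with PolC plus beta clamp SSB and primase; PicoGreen fluorescence of double-stranded DNA made on primed circular M13 template; series mostly up to about 57 µM.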 An outline of the steps:
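PicoGreen fluorescence (ex 480–485/em 535–540 nm) reports dsDNA synthesized on ssM13Gori template with dNTPs/NTPs. Enzyme: holoenzyme rebuilt from purified PolC, beta subunit, SSB and primase. Compound preincubated before substrate addition; RT throughout.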

Assay [8] concerns the target Tumor susceptibility gene 101 protein (Homo sapiens) (UniProt Q99816). The assay can be described thus: qHTS Validation Assay for Iinhibitors of HIV-1 Budding by Blocking the Interaction of PTAP/TSG101 (AID 485342; calls by dose curve). The method in brief: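 FP read-out: FITC-PTAP peptide, 50 nM final, binding Tsg101 binding domain, 10 uM final; 20 min r.t.; 10 mM HEPES pH 7.5, 0.15 M NaCl, 0.01% Tween 20, 3 mM EDTA, 0.1 mM TCEP.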

For assay [9], the target named is Beta-2 adrenergic receptor (Homo sapiens) (UniProt P07550). Kind of assay: qHTS validation assay of beta-arrestin-biased ligands of beta2-adrenergic receptor (AID 485366). The method in brief: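 Agonism was measured as beta-arrestin recruitment to recombinant beta2-AR, releasing tTA to drive luciferase. Cells were exposed for 18 hr at 37 degrees C to a series up to 46 microM. %Activity from corrected luminescence gave concentration-response curves.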
Chain of Beta-2 adrenergic receptor (Homo sapiens) (P07550 whole entry, looked up): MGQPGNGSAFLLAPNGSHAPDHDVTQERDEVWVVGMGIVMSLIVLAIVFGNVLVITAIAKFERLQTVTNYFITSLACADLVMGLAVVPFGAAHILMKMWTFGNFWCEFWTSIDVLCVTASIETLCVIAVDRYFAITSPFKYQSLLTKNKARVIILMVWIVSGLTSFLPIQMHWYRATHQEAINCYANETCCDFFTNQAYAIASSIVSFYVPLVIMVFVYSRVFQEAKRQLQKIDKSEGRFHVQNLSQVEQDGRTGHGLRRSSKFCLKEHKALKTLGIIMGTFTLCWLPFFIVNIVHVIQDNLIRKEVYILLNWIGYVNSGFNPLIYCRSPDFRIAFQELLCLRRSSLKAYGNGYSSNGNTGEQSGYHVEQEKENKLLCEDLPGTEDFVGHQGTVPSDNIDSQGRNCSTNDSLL

For assay [10], the target named is Thioredoxin reductase 1, cytoplasmic (Rattus norvegicus) (UniProt O89049). The assay can be described thus: qHTS Assay for Inhibitors of Mammalian Selenoprotein Thioredoxin Reductase 1 (TrxR1) (AID 488773).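 Note: drop in NADPH fluorescence over an 8 min run after selenite addition; series mostly up to about 57 µM; nearly all actives have a fitted effect of over 40% in size.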 The note with it: Potency: inhibition. The method in brief:
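Inhibition is scored from the loss of NADPH fluorescence between first and last reads of an 8-min kinetic run. Selenite (400 uM) was the substrate, added after 15 min compound preincubation at room temperature.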

The target in assay [11] is Flap endonuclease 1 (Homo sapiens) (UniProt P39748). The assay can be described thus: qHTS Validation Assay for the Inhibitors of Human Flap endonuclease 1 (FEN1) (AID 488816). An outline of the steps:
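Enzyme reagent 10 nM; cpds pinned; 15 min RT preinc.; substrate 50 nM final; reads t=0 and 15 min; no-enzyme buffer wells as neg. control; normalized data, 4-parameter Hill fit.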

Assay [12] has as its target M-phase phosphoprotein 8 (Homo sapiens) (UniProt Q99549). The assay can be described thus: qHTS Validation Assay for Inhibitors for MPP8 Chromodomain Interactions with Methylated Histone Tails (AID 488949).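 Note: AlphaScreen signal from MPP8 chromodomain bound to biotinylated H3K9me3 peptide; top concentration of the series differs between compounds; nearly all actives have a fitted effect of over 55% in size.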 The method in brief:
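AlphaScreen read-out: streptavidin donor and nickel chelate acceptor beads (final 10 ug/mL), 30 min in the dark at RT. Complex of 50 nM MPP8 and 50 nM b-H3(1-18)K9me3 peptide had been exposed to compounds for 30 min beforehand.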

Assay [13] has as its target RecQ-like DNA helicase BLM (Homo sapiens) (UniProt P54132). The assay can be described thus: qHTS Validation Assay for Inhibitors of Bloom's syndrome helicase (BLM) (AID 2364). The method in brief:
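50 nM BLM preincubated 15 min at room temperature with compound in pH 8.0 Tris buffer containing 2.5 ug/ml poly(dI-dC); started with 200 nM TAMRA/BHQ-2 forked duplex and 2 mM ATP (final). Unwinding read as TAMRA fluorescence increase, two reads 2 h apart.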

Assay [14] in a line: Cytometry Cell-Based qHTS for Inhibitors of the mTORC1 Signaling Pathway in MEF cells (AID 2668).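 Note: Tsc2-/- p53-/- mouse embryonic fibroblasts stably re-expressing wild-type Tsc2; percent cells positive for phospho-rpS6 Ser235/236 relative to propidium iodide stain; series mostly up to about 38 µM.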 The method in brief: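 Read-out: phospho-rpS6 Ser235/236 immunofluorescence normalized to propidium iodide intensity, scored as % active cells against a rapamycin (7.5 nM) threshold. Cells: Tsc2-/-, p53-/- MEFs stably expressing WT Tsc2, compound-treated 24 hrs at 37 degree Celsius.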

The nature of assay [15]: qHTS Validation Assay to Find Inhibitors of Chronic Active B-Cell Receptor Signaling (AID 485345; active = well fitted curve in the direction sought with a large enough effect in the main read-out, with a control signal flat, not every such curve was filed as active). An outline of the steps:
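TMD8 ABC-DLBCL cells stably carrying doxycycline-inducible IkappaBalpha–green luciferase fusion plus unfused red luciferase; compounds 46 uM to 3 nM, 4 h at 37C with doxycycline. Corrected green/red luminescence ratio normalized to 10 uM MG-132 and basal cell wells; curves fitted.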

Assay [16] concerns the target ATP-dependent 6-phosphofructokinase (Trypanosoma brucei brucei) (UniProt O15648). Kind of assay: qHTS Validation Assay to Find Inhibitors of T. brucei phosphofructokinase (AID 485368). The note with it: outcome: dose series up to 57.5 µM. An outline of the steps:
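ADP-Glo luminescence, two-step: residual ATP depleted, then ADP converted to ATP for luciferase. Enzyme 1.25 nM, F6P 0.5 mM, ATP 0.1 mM, pH 8.0 TEA buffer, 45 min RT. Curves fitted and classed by quality and efficacy.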

Assay [17] in a line: Quantitative high throughput screen for delayed death inhibitors of the malarial parasite plastid, 96 hour incubation (AID 488745). Note: nearly all actives have a fitted effect of over 70% in size. Note: potency is the fitted concentration of half-maximal effect. The method in brief:
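Decreased firefly luciferase luminescence indicates inhibited growth of reporter-integrated P. falciparum after two generations (96 h, 37 C, 5% CO2). Infected erythrocytes at 0.1% parasitemia, 2% hematocrit, in Albumax-supplemented RPMI 1640.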

Assay [18] in a line: Quantitative high throughput screen for delayed death inhibitors of the malarial parasite plastid, 48 hour incubation (AID 488752). Note: nearly all actives have a fitted effect of over 65% in size. The method in brief:
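One-generation (48 h) growth assay: a decrease in luciferase signal from an integrated reporter in P. falciparum-infected red cells (0.1% parasitemia, 2% hematocrit) after compound exposure at 37 C indicates parasite inhibition.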

The target of assay [19] is Thioredoxin reductase 1, cytoplasmic (Rattus norvegicus) (UniProt O89049). Kind of assay: qHTS Assay for Substrates of Mammalian Selenoprotein Thioredoxin Reductase 1 (TrxR1) (AID 488772).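 Note: series mostly up to about 57 µM; a drop in NADPH fluorescence below the no-compound background marks a TrxR1 substrate.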 An outline of the steps:
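In this dual-purpose format, potential substrates are identified from the first fluorescence read after selenite addition, not from the 8-minute delta. Rat enzyme is preincubated with NADPH and then with compound at ~22 deg C.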

Molecules are shown by their SMILES. Records with an inconclusive call do not appear. The source made the active and inactive calls. Unless noted, calls come from the whole dose curve; as a rule, active = well fitted curve in the direction sought with a large enough effect; inconclusive = small, poorly fitted or top-dose-only effect, or another doubt; inactive = no such curve, though single readings can be large; an effect the other way counts as inactive or inconclusive.

Chain of Flap endonuclease 1 (Homo sapiens) (P39748 whole entry, looked up): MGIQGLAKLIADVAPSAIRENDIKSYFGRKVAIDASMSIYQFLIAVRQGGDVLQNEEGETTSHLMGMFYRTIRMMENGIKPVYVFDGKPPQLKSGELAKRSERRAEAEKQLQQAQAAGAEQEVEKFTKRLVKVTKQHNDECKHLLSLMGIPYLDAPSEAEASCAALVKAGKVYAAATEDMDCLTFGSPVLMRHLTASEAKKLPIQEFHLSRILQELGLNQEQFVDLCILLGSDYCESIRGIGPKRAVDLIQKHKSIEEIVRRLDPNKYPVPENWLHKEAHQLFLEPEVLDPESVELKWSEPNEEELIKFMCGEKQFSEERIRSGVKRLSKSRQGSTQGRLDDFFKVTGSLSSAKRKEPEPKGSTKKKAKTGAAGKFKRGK
Chain of Ubiquitin carboxyl-terminal hydrolase 2 (Homo sapiens) (O75604 whole entry, looked up): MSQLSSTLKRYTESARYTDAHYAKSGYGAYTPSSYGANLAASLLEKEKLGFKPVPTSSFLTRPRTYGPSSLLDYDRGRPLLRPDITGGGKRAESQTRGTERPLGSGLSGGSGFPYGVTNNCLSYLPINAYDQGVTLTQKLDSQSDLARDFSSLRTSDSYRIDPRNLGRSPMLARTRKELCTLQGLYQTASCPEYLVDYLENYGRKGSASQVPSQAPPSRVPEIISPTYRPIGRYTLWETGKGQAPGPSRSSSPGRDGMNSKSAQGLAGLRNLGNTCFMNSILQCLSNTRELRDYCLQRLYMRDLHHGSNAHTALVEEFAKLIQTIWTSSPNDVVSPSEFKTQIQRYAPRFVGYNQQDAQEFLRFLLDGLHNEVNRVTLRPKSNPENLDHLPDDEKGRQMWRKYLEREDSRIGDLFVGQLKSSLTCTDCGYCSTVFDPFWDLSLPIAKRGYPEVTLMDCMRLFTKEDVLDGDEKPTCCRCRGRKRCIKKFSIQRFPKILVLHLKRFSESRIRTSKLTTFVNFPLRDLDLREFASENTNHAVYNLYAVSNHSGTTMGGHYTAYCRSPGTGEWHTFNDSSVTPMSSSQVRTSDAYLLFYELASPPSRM
Chain of M-phase phosphoprotein 8 (Homo sapiens) (Q99549 whole entry, looked up): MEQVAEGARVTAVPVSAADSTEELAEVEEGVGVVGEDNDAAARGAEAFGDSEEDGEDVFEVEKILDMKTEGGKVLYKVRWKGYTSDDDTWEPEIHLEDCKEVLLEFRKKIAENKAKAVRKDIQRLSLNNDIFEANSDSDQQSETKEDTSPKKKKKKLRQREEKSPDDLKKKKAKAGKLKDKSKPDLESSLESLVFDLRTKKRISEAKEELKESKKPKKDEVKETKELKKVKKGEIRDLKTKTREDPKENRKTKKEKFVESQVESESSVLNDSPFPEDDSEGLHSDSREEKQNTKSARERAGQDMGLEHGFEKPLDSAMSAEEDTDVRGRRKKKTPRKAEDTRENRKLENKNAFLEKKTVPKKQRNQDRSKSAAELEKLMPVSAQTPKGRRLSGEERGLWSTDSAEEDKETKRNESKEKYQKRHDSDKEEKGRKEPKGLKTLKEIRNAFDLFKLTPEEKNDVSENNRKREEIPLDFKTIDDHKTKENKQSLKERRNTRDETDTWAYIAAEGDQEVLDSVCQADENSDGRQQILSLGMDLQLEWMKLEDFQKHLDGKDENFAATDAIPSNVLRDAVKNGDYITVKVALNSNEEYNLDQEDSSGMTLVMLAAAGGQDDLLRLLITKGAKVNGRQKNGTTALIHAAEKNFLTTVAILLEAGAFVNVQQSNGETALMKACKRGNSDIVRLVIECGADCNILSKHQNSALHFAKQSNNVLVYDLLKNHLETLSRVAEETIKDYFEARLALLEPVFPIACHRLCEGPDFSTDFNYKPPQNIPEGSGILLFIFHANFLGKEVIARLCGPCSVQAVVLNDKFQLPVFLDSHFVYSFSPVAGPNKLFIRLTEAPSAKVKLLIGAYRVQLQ
Chain of DNA polymerase III PolC-type (Bacillus subtilis (strain 168)) (P13267 whole entry, looked up): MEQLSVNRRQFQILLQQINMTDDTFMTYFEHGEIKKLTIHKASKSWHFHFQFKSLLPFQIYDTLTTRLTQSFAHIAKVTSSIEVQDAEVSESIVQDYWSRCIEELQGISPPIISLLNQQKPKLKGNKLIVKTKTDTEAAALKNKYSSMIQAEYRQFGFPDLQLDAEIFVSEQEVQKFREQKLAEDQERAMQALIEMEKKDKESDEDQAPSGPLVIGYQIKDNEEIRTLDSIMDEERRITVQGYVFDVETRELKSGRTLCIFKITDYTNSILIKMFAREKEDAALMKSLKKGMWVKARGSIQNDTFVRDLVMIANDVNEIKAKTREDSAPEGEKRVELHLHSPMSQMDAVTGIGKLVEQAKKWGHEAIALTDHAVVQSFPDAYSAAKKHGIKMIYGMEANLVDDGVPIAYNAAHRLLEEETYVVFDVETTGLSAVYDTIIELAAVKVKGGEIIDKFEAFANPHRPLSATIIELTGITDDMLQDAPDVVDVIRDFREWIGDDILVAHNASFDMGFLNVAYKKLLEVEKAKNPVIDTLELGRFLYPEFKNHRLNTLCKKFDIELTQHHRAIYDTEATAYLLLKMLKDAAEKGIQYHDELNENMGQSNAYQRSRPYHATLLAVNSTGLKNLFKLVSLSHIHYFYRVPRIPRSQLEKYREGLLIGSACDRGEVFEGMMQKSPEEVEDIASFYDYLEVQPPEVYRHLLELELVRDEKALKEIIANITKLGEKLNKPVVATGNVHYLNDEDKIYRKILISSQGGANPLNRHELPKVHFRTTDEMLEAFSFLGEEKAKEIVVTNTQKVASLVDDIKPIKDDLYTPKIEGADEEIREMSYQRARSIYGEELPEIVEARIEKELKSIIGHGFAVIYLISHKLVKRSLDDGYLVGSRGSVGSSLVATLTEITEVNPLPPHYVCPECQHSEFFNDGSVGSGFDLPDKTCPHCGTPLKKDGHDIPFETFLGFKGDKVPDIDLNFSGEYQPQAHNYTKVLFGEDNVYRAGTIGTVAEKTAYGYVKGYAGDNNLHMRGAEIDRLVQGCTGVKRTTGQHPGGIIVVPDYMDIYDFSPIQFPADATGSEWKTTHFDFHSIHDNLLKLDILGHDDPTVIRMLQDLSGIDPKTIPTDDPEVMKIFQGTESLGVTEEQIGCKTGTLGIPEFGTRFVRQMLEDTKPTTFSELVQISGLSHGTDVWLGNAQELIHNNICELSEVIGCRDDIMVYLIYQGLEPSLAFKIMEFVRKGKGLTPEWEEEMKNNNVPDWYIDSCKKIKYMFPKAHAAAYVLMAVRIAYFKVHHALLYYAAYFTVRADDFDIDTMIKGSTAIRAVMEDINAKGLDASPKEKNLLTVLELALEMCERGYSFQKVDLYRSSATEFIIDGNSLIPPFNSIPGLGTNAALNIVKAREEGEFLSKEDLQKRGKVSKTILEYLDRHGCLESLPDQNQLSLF
Chain of Ferritin light chain (Equus caballus) (P02791 2-175 limits assumed): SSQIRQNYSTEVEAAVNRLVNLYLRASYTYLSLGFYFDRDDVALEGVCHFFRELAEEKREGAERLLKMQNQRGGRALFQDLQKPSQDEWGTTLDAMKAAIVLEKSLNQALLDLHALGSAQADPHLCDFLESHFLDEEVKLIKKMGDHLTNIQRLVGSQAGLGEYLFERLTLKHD
Chain of Tumor susceptibility gene 101 protein (Homo sapiens) (Q99816 whole entry, looked up, the tested form may be a part): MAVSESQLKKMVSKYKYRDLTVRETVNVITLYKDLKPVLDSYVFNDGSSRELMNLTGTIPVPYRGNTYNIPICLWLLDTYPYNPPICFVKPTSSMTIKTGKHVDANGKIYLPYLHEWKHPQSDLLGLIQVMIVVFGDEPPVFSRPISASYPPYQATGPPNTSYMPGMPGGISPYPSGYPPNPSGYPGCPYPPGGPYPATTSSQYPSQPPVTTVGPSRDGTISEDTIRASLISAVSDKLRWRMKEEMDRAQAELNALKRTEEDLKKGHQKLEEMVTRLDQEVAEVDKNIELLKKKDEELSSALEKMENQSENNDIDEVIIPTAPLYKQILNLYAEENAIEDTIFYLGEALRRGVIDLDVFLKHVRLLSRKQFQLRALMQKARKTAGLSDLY
Chain of Thioredoxin reductase 1, cytoplasmic (Rattus norvegicus) (O89049 whole entry, looked up): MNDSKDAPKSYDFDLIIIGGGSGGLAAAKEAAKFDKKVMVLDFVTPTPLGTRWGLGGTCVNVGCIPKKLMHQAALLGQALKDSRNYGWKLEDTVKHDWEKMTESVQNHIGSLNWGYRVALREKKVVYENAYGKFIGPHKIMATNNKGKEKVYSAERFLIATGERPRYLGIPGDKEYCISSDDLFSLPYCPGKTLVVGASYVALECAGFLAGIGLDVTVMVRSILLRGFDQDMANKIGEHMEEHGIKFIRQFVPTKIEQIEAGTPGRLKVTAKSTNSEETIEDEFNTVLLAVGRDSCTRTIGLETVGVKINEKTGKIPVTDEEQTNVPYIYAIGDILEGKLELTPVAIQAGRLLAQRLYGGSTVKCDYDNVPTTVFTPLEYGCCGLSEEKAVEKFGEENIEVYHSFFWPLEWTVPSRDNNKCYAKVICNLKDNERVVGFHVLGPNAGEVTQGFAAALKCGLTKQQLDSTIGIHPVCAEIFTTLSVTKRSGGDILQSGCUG

Regarding `CCCC(C(=O)OCCN(CC)CC)(c1ccccc1)c1ccccc1`, the call in assay [1], in [2], in [6], in [8] and in [9] was inactive. Moreover, the Potency entry in assay [3], in [4], in assay [5], in assay [7], in [10] and in assay [11] was “inactive” in each case. In assay [12], the Potency entry was “inactive”.

As for `CN(C)C(=O)Oc1ccc[n+](C)c1`, the outcome in [1], in assay [2], in assay [6], in assay [8], in [9] and in assay [16] was inactive. The call in assay [19] was inactive. Besides, the Potency entry in assay [13], in assay [3], in assay [4], in [14], in assay [5] and in assay [7] was “inactive” each time. Besides, the Potency entry in [15], in assay [17], in assay [18], in [10] and in assay [11] was “inactive” in each case.

In the case of `Cc1scc2c1N(C(=O)CN1CCN(C)CC1)c1ccccc1NC2=O`, the outcome in assay [1], in assay [2], in assay [6], in assay [8] and in assay [19] was inactive. Further, the Potency result in assay [13], in assay [3], in assay [4], in assay [14], in assay [5] and in [7] was “inactive” in each case. Moreover, the Potency entry in assay [15], in assay [17] and in assay [18] was “inactive” throughout.

For `COc1cc(C(=O)OCCCN2CCCN(CCCOC(=O)c3cc(OC)c(OC)c(OC)c3)CC2)cc(OC)c1OC`, the result in assay [1], in assay [2], in [6], in [8], in [9] and in assay [19] was inactive. The Potency entry in assay [13], in [3], in [10], in assay [11] and in assay [12] was “inactive” each time. Besides, the Potency in [17] is 6.57 µM (active).

Take `CN1CCN(CC(=O)N2c3ccccc3C(=O)Nc3cccnc32)CC1`: the result in assay [1], in assay [2], in [6], in assay [8] and in assay [19] was inactive. Moreover, the Potency result in [13], in assay [3], in assay [4], in assay [14], in [7] and in assay [15] was “inactive” each time. Moreover, the Potency entry in [17], in assay [10] and in [11] was “inactive” throughout.

Turning to `COC(=O)[C@@H](N)Cc1ccc(O)c(O)c1`, the molecule was called inactive in assay [1], in assay [2], in [6], in assay [8] and in assay [9]. The Potency entry in assay [13], in assay [3], in assay [4], in [14], in assay [5] and in assay [15] was “inactive” in each case. Further, the Potency entry in assay [17], in assay [18], in assay [11] and in [12] was “inactive” each time.

Consider `OC(CCN1CCCCC1)(c1ccccc1)C1CCCCC1` (centres undefined), for which the result in assay [1], in [2], in assay [6], in [8], in assay [9] and in assay [19] was inactive. Besides, the Potency entry in [3], in assay [4], in [14], in [5], in assay [7] and in assay [10] was “inactive” throughout. The Potency entry in assay [11] and in assay [12] was “inactive” in each case.

The values are drawn from PubChem BioAssay (NCATS).
